Reference: the supplement of paper PMC9950053
Where a name gives a salt, the structure may show the parent alone.

test system: Danio rerio larvae (5 dpf); experiment: combined upward orientation toward moving lines (periods 7-14) minus DMSO control (percentage points); higher = more orientation with moving lines than DMSO larvae; settings: 10 µM; exposure time: 3 h pre-incubation + 3 h imaging
Description: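 Wild-type 5 dpf zebrafish larvae (n=48 per drug, 96-well plates, 28.5 °C) were exposed to Tocris FDA-approved library compounds at 10 µM (0.1% DMSO) for 3 h before and 3 h during imaging. Images were taken every 6 s during visual and acoustic stimuli, and larvae were tracked with Z-LaP Tracker. Each measure is the treated-group mean minus the DMSO control mean (n=844), in percentage points. This mapping covers compounds with 5-character plate codes.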

Row | SMILES | combined upward orientation toward moving lines
1 | COc1ccc(C(CN(C)C)C2(O)CCCCC2)cc1 (stereo unspecified) [Venlafaxine hydrochloride] | 0.349
